Results as given in PubChem BioAssay (NCATS).
Records with an inconclusive call do not appear. Entries that show only a call come without a potency. Active and inactive are the calls of the source. The call rests on the fitted dose curve; in most records, active means well fitted inhibition curve with a large enough effect; inconclusive means small, poorly fitted or top-dose-only effect; inactive means flat fitted curve, though single readings scatter.

What follows are compounds tested against Luciferin 4-monooxygenase (Photinus pyralis) (UniProt P08659) (assay: Biochemical firefly luciferase enzyme assay for NPC (AID 624030; further: nearly all actives have a fitted effect of over 70% in size)). Settings: purified P. pyralis luciferase, luminescence, 5 min; series mostly up to 58.6 µM.
Luciferin 4-monooxygenase (Photinus pyralis), sequence (P08659 whole entry, looked up): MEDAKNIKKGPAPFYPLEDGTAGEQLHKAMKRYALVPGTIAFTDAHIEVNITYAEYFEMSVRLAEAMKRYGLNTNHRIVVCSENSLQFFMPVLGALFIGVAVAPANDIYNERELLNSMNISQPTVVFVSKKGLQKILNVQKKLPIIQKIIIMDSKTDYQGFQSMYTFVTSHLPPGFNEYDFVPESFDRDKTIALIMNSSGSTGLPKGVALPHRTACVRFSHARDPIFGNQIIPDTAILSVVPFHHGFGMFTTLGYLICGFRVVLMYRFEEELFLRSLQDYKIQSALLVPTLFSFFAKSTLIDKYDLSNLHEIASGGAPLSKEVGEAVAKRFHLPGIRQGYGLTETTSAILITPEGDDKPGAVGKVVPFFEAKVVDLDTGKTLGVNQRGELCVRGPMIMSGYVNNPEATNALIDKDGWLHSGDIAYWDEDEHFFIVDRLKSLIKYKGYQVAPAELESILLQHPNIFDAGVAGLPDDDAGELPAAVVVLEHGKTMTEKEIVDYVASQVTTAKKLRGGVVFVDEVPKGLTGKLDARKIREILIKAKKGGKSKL
Summary of the method: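 Purified P. pyralis luciferase at 10 nM in 50 mM Tris Acetate (final), luminescence read within 5 minutes of enzyme addition to compounds. Activity normalised to PTC124 versus DMSO; concentration-response curves classed by r2, magnitude and activity.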
Potency means the concentration at half of the fitted maximal effect.

| Compound | Potency |
| --- | --- |
| CC(=O)Nc1ccc(S(=O)(=O)Nc2ccc([N+](=O)[O-])cc2)cc1 | inactive |
| Cc1ncc(CO)c(C=O)c1O | inactive |
| O=C1C(O)=C(O)C(=O)C(O)=C1O | inactive |
| CC(C)[N+](C)(C)CC(O)COc1cccc2ccccc12 (stereo not given) | inactive |
| CC1CCc2c(N3CCC(O)CC3)c(F)cc3c(=O)c(C(=O)O)cn1c23 (stereo not given) | inactive |
| CCCCNC(=O)NS(=O)(=O)c1ccc(N)cc1 | inactive |
| CCOC(=O)c1ccc(N)cc1 | inactive |
| O=S(c1cc(Cl)cc(Cl)c1O)c1cc(Cl)cc(Cl)c1O | 32.2 µM (active) |
| CC(=O)NC(=O)c1ccccc1O | inactive |
| CC(=O)Nc1ccc(OC(=O)c2ccccc2OC(C)=O)cc1 | inactive |
| O=C(Nc1cccc(C2=NCCN2)c1)Nc1cccc(C2=NCCN2)c1 | inactive |
| CC(=O)O[C@H]1C[C@@H]2CC[C@@H]3[C@H](CC[C@@]4(C)[C@H]3C[C@H]([N+]3(C)CCCCC3)[C@@H]4OC(C)=O)[C@@]2(C)C[C@@H]1N1CCCCC1 | inactive |
| COc1cc(C)nc(-n2nc(C)cc2OC)n1 | inactive |
| COc1ccc(CCN(C)CCCN2CCc3cc(OC)c(OC)cc3CC2=O)cc1OC | inactive |
| CC(=O)Nc1ccc(OCC(O)CNC(C)C)cc1 (stereo not given) | inactive |
| CC(=O)NCCCCCC(=O)O | inactive |
| CCN1/C(=C/C=C/c2sc3ccccc3[n+]2CC)Sc2ccccc21 | 12.8 µM (active) |
| O=C(O)CCC(=O)Nc1ccc(S(=O)(=O)Nc2nccs2)cc1 | inactive |

| Compound | Potency |
| --- | --- |
| N#CCC(=O)NN | inactive |
| CC(=O)N[C@@H](CCC(=O)O)C(=O)O | inactive |
| CCN(CC)CCNC(=O)COc1ccc(OC)cc1 | inactive |
| CN1CCN(c2cc3c(cc2F)c(=O)c(C(=O)O)cn3-c2ccc(F)cc2)CC1 | inactive |
| CC(=O)Oc1ccc(C)cc1 | inactive |
| Cc1cccc(C)c1NC(=O)c1ccccc1C(=O)O | inactive |
| COc1cc(NS(=O)(=O)c2ccc(N)cc2)ncn1 | inactive |
| NS(=O)(=O)c1ccc(Cl)c(S(N)(=O)=O)c1 | inactive |
| COc1ccc(CN(CCN(C)C)c2ncccn2)cc1 | inactive |
| Nc1ccc(C(=O)NCC(=O)O)cc1 | inactive |
| CC(C)(C)NC[C@H](O)COc1cccc2c1CCCC2=O | inactive |
| Cc1nc(-c2ccc(Cl)cc2)oc1COC(C)(C)C(=O)O | inactive |
| CCN(CC)CCOc1ccc2c(c1)C(=O)c1cc(OCCN(CC)CC)ccc1-2 | inactive |
| OC1C(O)C(O)C(O)C(O)C1O (stereo not given) | inactive |
| N=C(N)N1CCc2ccccc2C1 | inactive |
| Cc1cccc(C)c1NC(=O)CN1CCCCCC1 | inactive |
| COC(=O)C(c1ccccc1Cl)N1CCc2sccc2C1 (stereo not given) | inactive |
